Out of some 220,000 compounds screened, about 830 (0.38%) were called active.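 The calls were made as follows: active = compound inhibiting the enzyme by more than half at any dose during confirmatory dose-response retesting; inconclusive = strong single-dose inhibitors picked by rank but not retested; inactive = the rest.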 Not all results are given here. Results with a measured potency or affinity are listed apart.
target: Leucine aminopeptidase (Plasmodium falciparum (isolate 3D7)) (UniProt Q8IL11); assay: P. falciparum M17LAP inhibitors, primary screen, biochemical, fluorogenic H-Leu-NHMec substrate, 1536-well (AID 1619); details: recombinant M17LAP, H-Leu-NHMec fluorogenic kinetic assay; at 30 µM; active compounds read high;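 also: plate controls were full reaction with DMSO carrier for no effect and no enzyme background for full effect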
Sequence (Q8IL11 whole entry, looked up): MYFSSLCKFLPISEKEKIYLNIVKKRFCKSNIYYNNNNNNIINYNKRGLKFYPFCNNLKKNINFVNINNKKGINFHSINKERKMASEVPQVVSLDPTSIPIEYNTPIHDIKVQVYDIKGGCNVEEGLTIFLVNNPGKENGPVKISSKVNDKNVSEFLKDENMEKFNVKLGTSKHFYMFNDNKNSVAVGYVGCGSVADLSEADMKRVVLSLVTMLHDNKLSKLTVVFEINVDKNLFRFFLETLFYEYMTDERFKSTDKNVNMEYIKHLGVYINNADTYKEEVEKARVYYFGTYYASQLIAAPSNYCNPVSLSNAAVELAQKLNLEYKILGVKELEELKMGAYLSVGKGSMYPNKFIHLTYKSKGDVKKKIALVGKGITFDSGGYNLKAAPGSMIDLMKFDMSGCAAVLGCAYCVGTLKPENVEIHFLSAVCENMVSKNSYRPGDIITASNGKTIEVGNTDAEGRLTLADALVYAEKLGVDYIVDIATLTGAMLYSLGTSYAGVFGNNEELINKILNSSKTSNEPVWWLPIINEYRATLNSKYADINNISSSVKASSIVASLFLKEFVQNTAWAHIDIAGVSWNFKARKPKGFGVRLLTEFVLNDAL

inhibition, inactive:
CCOC(=O)NC(=O)C(=CNc1ccccc1OC)C(=O)NC(=O)OCC 22.1%
O=[N+]([O-])c1ccc([C@H](O)[C@H](CO)N=Cc2ccccc2O)cc1 3.71%
CCNC(=O)CC1C(=O)N(c2ccccc2)C(=O)N1Cc1ccc(OC)cc1 (centres undefined) -7.36%
Cc1c(-c2nnc(-c3ccc(C(F)(F)F)cc3)o2)cnn1-c1ccccc1 -4.2%
CC(=C\c1ccccc1)/C=C1/SC(=O)N(CCCC(=O)Nc2ccc(C(=O)O)cc2)C1=O 52.8%
CC(/C=C1\SC(=S)N(CC(=O)O)C1=O)=C\c1ccccc1 19.7%
CC(=O)Nc1sc2c(c1C#N)CCC(C)C2 (centres undefined) -3.55%
Cc1cc(C(=O)Nc2sc3c(c2C#N)CCC(C(C)(C)C)C3)no1 (centres undefined) -3.46%
CCCC1CCc2c(sc(NC(=O)OCC)c2C#N)C1 (centres undefined) -10%
CN1CCN(CC(=O)Nc2sc3c(c2C#N)CCC(C(C)(C)C)C3)CC1 (centres undefined) -2.54%
CCCn1ncc(CN2CCN(Cc3ccsc3)C(CCO)C2)c1C (centres undefined) -4.96%
Cc1ccc(Nc2ccc(-n3ccnc3)nn2)cc1C 1.15%
CCCCNC(=O)N1CCN(C(=O)C2CCCO2)CC1 (centres undefined) -0.24%
C=C(C)COc1ccc2oc(C)c(C(=O)OCCOC)c2c1 -2.33%
CCCCOc1ccc(N(CC(=O)NCC2CCCO2)C(=O)CCC(=O)Nc2nccs2)cc1 (centres undefined) -11.6%
CCOc1ccc(NC(=O)C2CC(=O)NC(N3CCc4ccccc43)=N2)cc1 (centres undefined) 13.4%
CCn1c2ccccc2c2cc(NC(=O)CC(C)=O)ccc21 -12.3%
O=C(CSc1nccc(=O)[nH]1)Nc1ccc(F)c([N+](=O)[O-])c1 31.4%
CCC(=O)Nc1ccc(Br)c(Cl)c1 -2.61%
CCCC(=O)Nc1ccc2c(c1)c1ccccc1n2CC -0.99%
Nc1cc(=O)[nH]c(SCC(=O)Nc2ccc(F)c(Cl)c2)n1 45.2%
O=C(CSc1nccc(-c2cccs2)n1)Nc1ccc(F)c(Cl)c1 8.92%
CN(C)S(=O)(=O)c1cccc(NC(=S)NCCCn2ccnc2)c1 2.61%
Cn1nnc2cc(C(=O)N3CCC(c4ccccc4)C3)ccc21 (centres undefined) 9.75%
O=C(COc1ccc(/C=N/NC(=O)c2ccc(O)cc2)cc1)Nc1cccc([N+](=O)[O-])c1 -2.3%
CNC(=S)Nc1cccc(Cl)c1C 0.94%
CCn1c(Cc2ccccc2)nnc1SCc1ccc([N+](=O)[O-])cc1 -12%
Cc1[nH]c2ccccc2c1N=Nc1cc(C(=O)O)cc(C(=O)O)c1 21.5%
Oc1[nH]c2ccccc2c1N=Nc1ccc(F)cc1 26.1%
Oc1[nH]c2ccccc2c1N=Nc1ccccc1 7.84%
CC(=O)c1cccc(N=Nc2c(C)[nH]c3ccccc23)c1 -8.29%
COc1cccc(CNC(=O)CCC2CCCN(Cc3cc4ccccc4o3)C2)c1 (centres undefined) -1.88%
Cc1nnc(SCc2cc(=O)[nH]c(=S)[nH]2)s1 27.4%
O=c1cc(Cc2ccccc2)[nH]c(=S)[nH]1 0.4%
O=C(NC1CCS(=O)(=O)C1)c1cn(-c2ccccc2)nc1-c1ccccc1 (centres undefined) -4.23%
Cc1cc(C)nc(N2CCCC(C(=O)NC(C)CCc3ccco3)C2)n1 (centres undefined) 2.6%
CC(OC(=O)CCCc1nc2ccccc2s1)C(=O)NC(N)=O (centres undefined) -1.53%
Cc1ccccc1S(=O)(=O)c1cc(C#N)c(=O)[nH]c1N -8.15%
COc1ccc(N(CC(=O)NCc2ccccc2)S(=O)(=O)c2c(C)noc2C)cc1 -3.73%
CCOc1ccc(NC(=S)NCc2nc3ccccc3[nH]2)cc1 -5.56%
O=C(O)CC1S/C(=N/N=C/c2ccc(-c3ccc(Cl)cc3[N+](=O)[O-])o2)NC1=O (centres undefined) 31.2%
Cc1ccc(-c2ccc(/C=N/N3C(=O)C4C5C=CC(CC5)C4C3=O)o2)c([N+](=O)[O-])c1 (centres undefined) 5.1%
COc1cc(-c2cc(C(=O)Nc3nc4ccccc4s3)c3ccccc3n2)cc(OC)c1OC 4.34%
c1ccc(CN2c3ccccc3-c3nc4ccccc4n3C2c2ccccn2)cc1 (centres undefined) 1.51%
COCCOC(=O)C1=C(C)NC(=O)NC1/C=C/c1ccccc1 (centres undefined) 0.26%
Cc1cc(C)c(/C=C(\C#N)S(=O)(=O)c2ccccc2)[nH]1 -7.74%
N#C/C(=C/c1ccc(F)cc1)S(=O)(=O)c1ccccc1 -4.38%
CC1=CC2=NC(=O)/C(=C\c3cccn3CCOc3ccccc3)C(=N)N2O1 8.69%
COc1cccc(OCCn2cccc2/C=C2/C(=N)N3OC(C)=CC3=NC2=O)c1 0.81%
Cc1nn(-c2ccccc2)c(C)c1C(=O)NCc1ccc(F)cc1 -15.7%
FC(F)(F)c1cnc(-c2cnc(-c3cccnc3)nc2)c(Cl)c1 1.19%
c1coc(-c2nc(-c3ccco3)c(-c3ccco3)nc2-c2ccco2)c1 48.1%
c1coc(-c2ncc[nH]2)c1 -2.51%
COc1ccc(/C=N/N2CCN(c3ccncc3S(=O)(=O)N3CCCCC3)CC2)cc1 0%
Cc1cc(C(=O)COC(=O)c2cccnc2Cl)c(C)n1-c1c(C)n(C)n(-c2ccccc2)c1=O 10.5%
Cc1cc(C(=O)OCC(N)=O)c(C)n1-c1ccccc1 3.65%
CCCn1c(C)cc(C(=O)COC(=O)c2nccnc2N)c1C 6.47%
CCOc1ncccc1C(=O)OCC(=O)c1cc(C)n(Cc2ccco2)c1C 6.52%
COc1ccc(Nc2nc(N)nc(CN3CCC(Cc4ccccc4)CC3)n2)cc1 -2.44%
CCOC(=O)CC(=O)CSc1n[nH]c(=O)[nH]c1=O -5.31%
CCn1c(SCC(=O)O)nnc1-c1ccccc1OC -7.5%
CCn1c(SCC(=O)C(C)(C)C)nnc1-c1ccccc1OC 6.79%
C=CCn1c(SCC(=O)c2ccc(O)c(O)c2)nnc1-c1cccnc1 22.5%
C=CCn1c(SCC(=O)c2ccc(OC)cc2)nnc1-c1cc2cccc(OC)c2o1 3.95%

— PubChem BioAssay AID1619 (SRMLSC, 2009)
